Paper PMC11006913
Changes are numbered by the printed parent chain.

Key:
Assay in all cases: PBM; 200 nM protein, PBS
Conditions in all cases: dsDNA, one strand shown
[1] = molecular target: T1, SIX6 (Homo sapiens, UniProt O95475 114-200, L167I)
T1 sequence: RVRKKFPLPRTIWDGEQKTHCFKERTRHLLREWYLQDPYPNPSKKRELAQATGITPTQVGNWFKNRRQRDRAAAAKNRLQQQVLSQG

[2] = molecular target: T2, SIX6 (Homo sapiens, UniProt O95475 114-200, L143V)
T2 sequence: T1 sequence with L30V, I54L

[3] = molecular target: T3, SIX6 (Homo sapiens, UniProt O95475 114-200, H141N)
T3 sequence: T1 sequence with H28N, I54L

[4] = molecular target: T4, SIX6 (Homo sapiens, UniProt O95475 114-200, T165P)
T4 sequence: T1 sequence with T52P, I54L

[5] = molecular target: T5, SIX6 (Homo sapiens, UniProt O95475 114-200, L167M)
T5 sequence: T1 sequence with I54M

[6] = molecular target: T6, SIX6 (Homo sapiens, UniProt O95475 114-200, L143M)
T6 sequence: T1 sequence with L30M, I54L

[7] = molecular target: T7, SIX6 (Homo sapiens, UniProt O95475 114-200, L143I)
T7 sequence: T1 sequence with L30I, I54L

[8] = molecular target: T8, SIX6 (Homo sapiens, UniProt O95475 114-200, T165G)
T8 sequence: T1 sequence with T52G, I54L

[9] = molecular target: T9, SIX6 (Homo sapiens, UniProt O95475 114-200, T139Q)
T9 sequence: T1 sequence with T26Q, I54L

[10] = molecular target: T10, SIX6 (Homo sapiens, UniProt O95475 114-200, T165A)
T10 sequence: T1 sequence with T52A, I54L

[11] = molecular target: T11, SIX6 (Homo sapiens, UniProt O95475 114-200, L167V)
T11 sequence: T1 sequence with I54V

[12] = molecular target: T12, SIX6 (Homo sapiens, UniProt O95475 114-200)
T12 sequence: T1 sequence with I54L

[13] = molecular target: T13, SIX6 (Homo sapiens, UniProt O95475 114-200, T165I)
T13 sequence: T1 sequence with T52I, I54L

[14] = molecular target: HOXA2 (Homo sapiens, UniProt O43364 129-215, R185T)
HOXA2 (Homo sapiens, UniProt O43364 129-215, R185T), sequence (O43364 129-215 R185T): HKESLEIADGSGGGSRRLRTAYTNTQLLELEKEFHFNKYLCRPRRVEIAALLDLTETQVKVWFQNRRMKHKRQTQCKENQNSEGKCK

[15] = molecular target: HOXA2 (Homo sapiens, UniProt O43364 129-215, R185K)
HOXA2 (Homo sapiens, UniProt O43364 129-215, R185K), sequence (O43364 129-215 R185K): as the sequence (O43364 129-215 R185T) above, with T57K counted along it

[16] = molecular target: HOXA2 (Homo sapiens, UniProt O43364 129-215, Y150S)
HOXA2 (Homo sapiens, UniProt O43364 129-215, Y150S), sequence (O43364 129-215 Y150S): as the sequence (O43364 129-215 R185T) above, with Y22S, T57R counted along it

[17] = molecular target: HOXA2 (Homo sapiens, UniProt O43364 129-215)
HOXA2 (Homo sapiens, UniProt O43364 129-215), sequence (O43364 129-215): as the sequence (O43364 129-215 R185T) above, with T57R counted along it

## AGGCGCCC
[1]
  binding signal: 8.71 upbm affinity estimate (log intensity, higher = more binding, comparable within an allelic series)
[2]
  binding signal: 8.6 upbm affinity estimate (log intensity, higher = more binding, comparable within an allelic series)
[3]
  binding signal: 8.7 upbm affinity estimate (log intensity, higher = more binding, comparable within an allelic series)
[4]
  binding signal: 8.77 upbm affinity estimate (log intensity, higher = more binding, comparable within an allelic series)
[5]
  binding signal: 8.76 upbm affinity estimate (log intensity, higher = more binding, comparable within an allelic series)
[6]
  binding signal: 8.63 upbm affinity estimate (log intensity, higher = more binding, comparable within an allelic series)
[7]
  binding signal: 8.66 upbm affinity estimate (log intensity, higher = more binding, comparable within an allelic series)
[8]
  binding signal: 8.66 upbm affinity estimate (log intensity, higher = more binding, comparable within an allelic series)
[9]
  binding signal: 8.66 upbm affinity estimate (log intensity, higher = more binding, comparable within an allelic series)
[10]
  binding signal: 8.69 upbm affinity estimate (log intensity, higher = more binding, comparable within an allelic series)
[11]
  binding signal: 8.65 upbm affinity estimate (log intensity, higher = more binding, comparable within an allelic series)
[12]
  binding signal: 8.6 upbm affinity estimate (log intensity, higher = more binding, comparable within an allelic series)
[13]
  binding signal: 8.7 upbm affinity estimate (log intensity, higher = more binding, comparable within an allelic series)

## GCCCTGCC
[1]
  binding signal: 8.89 upbm affinity estimate (log intensity, higher = more binding, comparable within an allelic series)
[2]
  binding signal: 8.78 upbm affinity estimate (log intensity, higher = more binding, comparable within an allelic series)
[3]
  binding signal: 8.91 upbm affinity estimate (log intensity, higher = more binding, comparable within an allelic series)
[4]
  binding signal: 8.91 upbm affinity estimate (log intensity, higher = more binding, comparable within an allelic series)
[5]
  binding signal: 8.87 upbm affinity estimate (log intensity, higher = more binding, comparable within an allelic series)
[6]
  binding signal: 8.9 upbm affinity estimate (log intensity, higher = more binding, comparable within an allelic series)
[7]
  binding signal: 8.84 upbm affinity estimate (log intensity, higher = more binding, comparable within an allelic series)
[8]
  binding signal: 8.91 upbm affinity estimate (log intensity, higher = more binding, comparable within an allelic series)
[14]
  binding signal: 6.93 upbm affinity estimate (log intensity, higher = more binding, comparable within an allelic series)
[9]
  binding signal: 9.01 upbm affinity estimate (log intensity, higher = more binding, comparable within an allelic series)
[10]
  binding signal: 8.99 upbm affinity estimate (log intensity, higher = more binding, comparable within an allelic series)
[15]
  binding signal: 10.3 upbm affinity estimate (log intensity, higher = more binding, comparable within an allelic series)
[11]
  binding signal: 8.94 upbm affinity estimate (log intensity, higher = more binding, comparable within an allelic series)
[12]
  binding signal: 8.87 upbm affinity estimate (log intensity, higher = more binding, comparable within an allelic series)
[13]
  binding signal: 8.85 upbm affinity estimate (log intensity, higher = more binding, comparable within an allelic series)
[16]
  binding signal: 10.4 upbm affinity estimate (log intensity, higher = more binding, comparable within an allelic series)
[17]
  binding signal: 7.06 upbm affinity estimate (log intensity, higher = more binding, comparable within an allelic series)

## CGGGCCGC
[1]
  binding signal: 9.03 upbm affinity estimate (log intensity, higher = more binding, comparable within an allelic series)
[2]
  binding signal: 8.81 upbm affinity estimate (log intensity, higher = more binding, comparable within an allelic series)
[3]
  binding signal: 9.05 upbm affinity estimate (log intensity, higher = more binding, comparable within an allelic series)
[4]
  binding signal: 8.75 upbm affinity estimate (log intensity, higher = more binding, comparable within an allelic series)
[5]
  binding signal: 8.94 upbm affinity estimate (log intensity, higher = more binding, comparable within an allelic series)
[6]
  binding signal: 8.95 upbm affinity estimate (log intensity, higher = more binding, comparable within an allelic series)
[7]
  binding signal: 8.91 upbm affinity estimate (log intensity, higher = more binding, comparable within an allelic series)
[8]
  binding signal: 8.87 upbm affinity estimate (log intensity, higher = more binding, comparable within an allelic series)
[9]
  binding signal: 8.94 upbm affinity estimate (log intensity, higher = more binding, comparable within an allelic series)
[10]
  binding signal: 9.01 upbm affinity estimate (log intensity, higher = more binding, comparable within an allelic series)
[11]
  binding signal: 8.94 upbm affinity estimate (log intensity, higher = more binding, comparable within an allelic series)
[12]
  binding signal: 9.02 upbm affinity estimate (log intensity, higher = more binding, comparable within an allelic series)
[13]
  binding signal: 8.91 upbm affinity estimate (log intensity, higher = more binding, comparable within an allelic series)

## GTATCATA
[1]
  binding signal: 11.5 upbm affinity estimate (log intensity, higher = more binding, comparable within an allelic series)
[2]
  binding signal: 10.5 upbm affinity estimate (log intensity, higher = more binding, comparable within an allelic series)
[3]
  binding signal: 11.5 upbm affinity estimate (log intensity, higher = more binding, comparable within an allelic series)
[4]
  binding signal: 9.93 upbm affinity estimate (log intensity, higher = more binding, comparable within an allelic series)
[5]
  binding signal: 10.8 upbm affinity estimate (log intensity, higher = more binding, comparable within an allelic series)
[6]
  binding signal: 11.2 upbm affinity estimate (log intensity, higher = more binding, comparable within an allelic series)
[7]
  binding signal: 10.6 upbm affinity estimate (log intensity, higher = more binding, comparable within an allelic series)
[8]
  binding signal: 11.5 upbm affinity estimate (log intensity, higher = more binding, comparable within an allelic series)
[9]
  binding signal: 11.3 upbm affinity estimate (log intensity, higher = more binding, comparable within an allelic series)
[10]
  binding signal: 11.4 upbm affinity estimate (log intensity, higher = more binding, comparable within an allelic series)
[11]
  binding signal: 11.3 upbm affinity estimate (log intensity, higher = more binding, comparable within an allelic series)
[12]
  binding signal: 11.2 upbm affinity estimate (log intensity, higher = more binding, comparable within an allelic series)
[13]
  binding signal: 11.3 upbm affinity estimate (log intensity, higher = more binding, comparable within an allelic series)

## CCCCGGGG
[1]
  binding signal: 9.12 upbm affinity estimate (log intensity, higher = more binding, comparable within an allelic series)
[2]
  binding signal: 8.92 upbm affinity estimate (log intensity, higher = more binding, comparable within an allelic series)
[3]
  binding signal: 9.16 upbm affinity estimate (log intensity, higher = more binding, comparable within an allelic series)
[4]
  binding signal: 8.88 upbm affinity estimate (log intensity, higher = more binding, comparable within an allelic series)
[5]
  binding signal: 9.05 upbm affinity estimate (log intensity, higher = more binding, comparable within an allelic series)
[6]
  binding signal: 9.06 upbm affinity estimate (log intensity, higher = more binding, comparable within an allelic series)
[7]
  binding signal: 8.94 upbm affinity estimate (log intensity, higher = more binding, comparable within an allelic series)
[8]
  binding signal: 9.11 upbm affinity estimate (log intensity, higher = more binding, comparable within an allelic series)
[14]
  binding signal: 6.97 upbm affinity estimate (log intensity, higher = more binding, comparable within an allelic series)
[9]
  binding signal: 9.14 upbm affinity estimate (log intensity, higher = more binding, comparable within an allelic series)
[10]
  binding signal: 9.14 upbm affinity estimate (log intensity, higher = more binding, comparable within an allelic series)
[15]
  binding signal: 10.1 upbm affinity estimate (log intensity, higher = more binding, comparable within an allelic series)
[11]
  binding signal: 9.05 upbm affinity estimate (log intensity, higher = more binding, comparable within an allelic series)
[12]
  binding signal: 9.11 upbm affinity estimate (log intensity, higher = more binding, comparable within an allelic series)
[13]
  binding signal: 9.08 upbm affinity estimate (log intensity, higher = more binding, comparable within an allelic series)
[16]
  binding signal: 10.4 upbm affinity estimate (log intensity, higher = more binding, comparable within an allelic series)
[17]
  binding signal: 7.1 upbm affinity estimate (log intensity, higher = more binding, comparable within an allelic series)
